This note sets out measurements from PubChem BioAssay (Tox21).

Inconclusive results are not listed. Entries that show only a call come without a potency. Active and inactive are the calls of the source. Unless noted, the call rests on the fitted dose curve; in most records, active means well fitted cell-killing curve with a large enough effect in the repeat runs; inconclusive means weak or mixed curves, or effect the other way; inactive means no such curve, though single readings can be large or run the other way.

The nature of one assay: qHTS assay to identify small molecule antagonists of the vitamin D receptor (VDR) signaling pathway - cell viability counter screen (AID 743225). Further: nearly all actives have a fitted effect of over 50% in size. The conditions noted are these: VDR-bla HEK293T viability, CellTiter-Glo luminescence, 16 h; series mostly up to 61 µM. An outline of the steps: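 VDR-UAS-bla HEK 293T cells were plated and incubated 4 h at 37C, then dosed with compound plus 3 nM (final) 1-alpha,25-dihydroxyvitamin D3 for 16 h. After the 2 h beta-lactamase read, viability in the same wells was read as CellTiter-Glo luminescence after 30 min at room temperature.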
In the case of `O=[N+]([O-])c1cccc(S(=O)(=O)NCCNS(=O)(=O)c2cccc([N+](=O)[O-])c2)c1`, the Potency result was “inactive”.

With `CCCCC(CC)COC(=O)COc1ccc(Cl)cc1C` (configuration not stated), the Potency entry is “inactive”.

Consider `CN1CCN(c2c(F)cc3c(=O)c(C(=O)O)cn4c3c2OCN4C)CC1`, for which the Potency entry is “inactive”.

With `O=C1NCCN1`, the Potency result is “inactive”.

With `C=CC(C)(O)CCCC(C)CCCC(C)CCCC(C)C` (configuration not stated), the Potency entry was “inactive”.

Turning to `COc1cc2c(N3CCN(C(=O)Nc4ccc(OC(C)C)cc4)CC3)ncnc2cc1OCCCN1CCCCC1`, the Potency entry was “inactive”.

For the compound `OC(CCCN1CCCCC1)(c1ccccc1)c1ccccc1`, the Potency entry was “inactive”.

Take `Nc1c(I)cc(I)c(C(=O)N(CCC(=O)O)c2ccccc2)c1I`: the Potency entry is “inactive”.

With `Nc1nccs1`, the Potency result was “inactive”.

Take `O=C(O)c1snc(Cl)c1Cl`: the Potency result is “inactive”.

In the case of `CCC1(C)CC(=O)NC1=O` (configuration not stated), the Potency result was “inactive”.

Consider `CCn1nc(C)c2c1C(=O)NCC(c1ccc(O)cc1)=N2`, for which the Potency result was “inactive”.

`Cc1ccccc1N1C(=O)c2cc(S(N)(=O)=O)c(Cl)cc2NC1C` (configuration not stated): the Potency entry was “inactive”.

Regarding `Nc1nc(Cl)nc2c1ncn2[C@@H]1O[C@H](CO)[C@@H](O)[C@@H]1F`, the Potency result was “inactive”.

Regarding `CC(C)C(=O)O`, the Potency result was “inactive”.

Regarding `CCOC(=O)C(C)Oc1ccc(Oc2nc3ccc(Cl)cc3o2)cc1` (configuration not stated), the Potency entry is “inactive”.

In the case of `C[C@@H]1C[C@H]2[C@@H]3CCC4=CC(=O)C=C[C@]4(C)[C@@]3(F)[C@@H](O)C[C@]2(C)[C@H]1C(=O)CO`, the Potency result is “inactive”.

Regarding `O=S1OCCO1`, the Potency result is “inactive”.

Turning to `CCCCN(CCCC)CCCOC(=O)c1ccc(N)cc1`, the Potency entry is “inactive”.

For `C=CC(C)=CCC=C(C)C`, the Potency entry was “inactive”.

Regarding `CCC(C)=O`, the Potency entry is “inactive”.

Turning to `COC(=O)[C@@H]1CC2=CC(=O)CC[C@]2(C)[C@@]23O[C@@H]2C[C@@]2(C)[C@@H](CC[C@@]24CCC(=O)O4)[C@H]13`, the Potency entry was “inactive”.

Turning to `NC(=O)Nc1ccc(Cl)cc1`, the Potency entry is “inactive”.

In the case of `Cc1ccc(S(=O)(=O)NC2CCCCC2)cc1`, the Potency entry is “inactive”.

On to `CO[Si](C)(OC)OC`, for which the Potency entry is “inactive”.

Take `CCCCOC(=O)CCS`: the Potency result was “inactive”.

For the compound `CCOc1cc(N)c(Cl)cc1C(=O)NCC1CN(Cc2ccc(F)cc2)CCO1` (configuration not stated), the Potency result was “inactive”.

As to `CN1CCCN=C1/C=C/c1cccs1`, the Potency entry was “inactive”.

In the case of `CCCCCCCCCOC(C)=O`, the Potency entry is “inactive”.

For the compound `Cn1c(=O)c2c(ncn2CC(=O)O)n(C)c1=O`, the Potency entry is “inactive”.

Regarding `N#C[C@@H]1C[C@@H]2C[C@@H]2N1C(=O)[C@@H](N)C12CC3CC(CC(O)(C3)C1)C2`, the Potency result is “inactive”.

On to `O=C(O)c1ccc(CO)o1`, for which the Potency result was “inactive”.

Regarding `CN1Cc2cc(C(=O)N3CCC(C4CCNCC4)CC3)ccc2N[C@@H](CC(=O)O)C1=O`, the Potency result was “inactive”.

Another assay in a line: qHTS assay to identify small molecule agonists of the NFkB signaling pathway (AID 1159509; active means well fitted curve in the direction sought with a large enough effect in the signal ratio in the repeat runs, not every such curve was filed as active; the % refers to the signal ratio). The following applies: NFkB-bla ME-180 cells, beta-lactamase FRET ratio, 5 h; series mostly up to 61 µM. The procedure, abridged: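 ME-180 NFkB-bla, 2,000 cells/well, overnight plating; cpd pinned in DMSO, 5 h 37 C; B/G FRET substrate 1.5 h RT; ex 405, em 460/530 nm.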
With `O=[N+]([O-])c1cccc(S(=O)(=O)NCCNS(=O)(=O)c2cccc([N+](=O)[O-])c2)c1`, the outcome was inactive.

As to `CCCCC(CC)COC(=O)COc1ccc(Cl)cc1C` (configuration not stated), the outcome was inactive.

For the compound `CN1CCN(c2c(F)cc3c(=O)c(C(=O)O)cn4c3c2OCN4C)CC1`, the result was inactive.

For `O=C1NCCN1`, the result was inactive.

With `C=CC(C)(O)CCCC(C)CCCC(C)CCCC(C)C` (configuration not stated), the result was inactive.

On to `COc1cc2c(N3CCN(C(=O)Nc4ccc(OC(C)C)cc4)CC3)ncnc2cc1OCCCN1CCCCC1`, for which the outcome was inactive.

On to `OC(CCCN1CCCCC1)(c1ccccc1)c1ccccc1`, for which the outcome was inactive.

With `Nc1c(I)cc(I)c(C(=O)N(CCC(=O)O)c2ccccc2)c1I`, the outcome was inactive.

Turning to `Nc1nccs1`, the outcome was inactive.

In the case of `O=C(O)c1snc(Cl)c1Cl`, the result was inactive.

For the compound `CCC1(C)CC(=O)NC1=O` (configuration not stated), the outcome was inactive.

As for `C/C(=N/NC(=O)c1ccncc1)C(=O)O`, the result was inactive.

For `CCn1nc(C)c2c1C(=O)NCC(c1ccc(O)cc1)=N2`, the outcome was inactive.

As for `Cc1ccccc1N1C(=O)c2cc(S(N)(=O)=O)c(Cl)cc2NC1C` (configuration not stated), the result was inactive.

For `O=S(=O)(c1ccccc1)c1ccc(Cl)cc1`, the result was inactive.

In the case of `Nc1nc(Cl)nc2c1ncn2[C@@H]1O[C@H](CO)[C@@H](O)[C@@H]1F`, the outcome was inactive.

For the compound `CC(C)C(=O)O`, the result was inactive.

For `CCOC(=O)C(C)Oc1ccc(Oc2nc3ccc(Cl)cc3o2)cc1` (configuration not stated), the result was inactive.

In the case of `Oc1cc(O)c(Cl)cc1Cl`, the outcome was inactive.

As to `C[C@@H]1C[C@H]2[C@@H]3CCC4=CC(=O)C=C[C@]4(C)[C@@]3(F)[C@@H](O)C[C@]2(C)[C@H]1C(=O)CO`, the result was inactive.

Turning to `O=S1OCCO1`, the result was inactive.

For the compound `CC(=O)Nc1ccccc1C`, the outcome was inactive.

Consider `Nc1ccc(S(=O)(=O)O)c(N)c1`, for which the outcome was inactive.

On to `CCCCN(CCCC)CCCOC(=O)c1ccc(N)cc1`, for which the outcome was inactive.

As to `C=CC(C)=CCC=C(C)C`, the outcome was inactive.

Take `CCC(C)=O`: the result was inactive.

For the compound `COC(=O)[C@@H]1CC2=CC(=O)CC[C@]2(C)[C@@]23O[C@@H]2C[C@@]2(C)[C@@H](CC[C@@]24CCC(=O)O4)[C@H]13`, the outcome was inactive.

In the case of `NC(=O)Nc1ccc(Cl)cc1`, the result was inactive.

On to `Cc1ccc(S(=O)(=O)NC2CCCCC2)cc1`, for which the outcome was inactive.

For the compound `CO[Si](C)(OC)OC`, the outcome was inactive.

As for `CCCCOC(=O)CCS`, the outcome was inactive.

`CCOc1cc(N)c(Cl)cc1C(=O)NCC1CN(Cc2ccc(F)cc2)CCO1` (configuration not stated): the result was inactive.

Regarding `CN1CCCN=C1/C=C/c1cccs1`, the outcome was inactive.

`CCCCCCCCCOC(C)=O`: the result was inactive.

As for `Cn1c(=O)c2c(ncn2CC(=O)O)n(C)c1=O`, the result was inactive.

Consider `N#C[C@@H]1C[C@@H]2C[C@@H]2N1C(=O)[C@@H](N)C12CC3CC(CC(O)(C3)C1)C2`, for which the outcome was inactive.

With `O=C(O)c1ccc(CO)o1`, the outcome was inactive.

For the compound `CN1Cc2cc(C(=O)N3CCC(C4CCNCC4)CC3)ccc2N[C@@H](CC(=O)O)C1=O`, the result was inactive.

Consider `CC1(C)C2=CCCC(C)(C)[C@]23CC[C@H]1C3`, for which the result was inactive.
